Results filed as inconclusive are left out. Activity calls are given as the source filed them. Calls follow the shape of the dose curve; as a rule, active = well fitted inhibition curve with a large enough effect; inconclusive = small, poorly fitted or top-dose-only effect; inactive = no such curve, though single readings can be large or run the other way.

A short description of test [1]: qHTS assay for measurement of the activity of small molecule inhibitors on Zika virus induced Caspase-3 activity in human iPSC derived neural progenitor cells (hNPCs) (AID 1224857). Also: nearly all actives have a fitted effect of over 65% in size. A digest of the protocol:
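Caspase-3/7 induction by a 6-hour ZIKV infection was quantified with a luminescent Caspase-Glo 3/7 reagent incubated 30 minutes at room temperature. Compounds were preincubated with hNPCs for 1 hour; inhibition was calculated against uninfected and infected control wells.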
A general note: qHTS replaces the single test concentration by a dilution series.

Test [2] can be described thus: qHTS assay for measurement of the activity of small molecule inhibitors on Zika virus induced Caspase-3 activity in human astrocytoma cells (AID 1224859). A digest of the protocol: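 In SNB-19 cells plated at 250 cells/well and grown 16-20 h, compounds were applied 1 h before ZIKV (2 FFU/cell). Six hours later caspase-3/7 luminescence was recorded.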
Test [3] can be described thus: qHTS Screen of the MIPE 4.0 Collection Against Ewings Sarcoma (RDES) (AID 1259252). Also: nearly all actives have a fitted effect of over 35% in size. The method in brief: (§1)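 Compound titrations go onto adherent log-phase cells 4 h after seeding, incubate 48 h at 37C, then CellTiter-Glo luminescence reports viability relative to DMSO and cell-free controls.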
Test [4] is described as follows: qHTS Screen of the MIPE 4.0 Collection Against Ewings Sarcoma (TC71) (AID 1259253). Also: nearly all actives have a fitted effect of over 40% in size. A digest of the protocol: as §1
Test [5] is described as follows: qHTS Screen of the MIPE 4.0 Collection Against Ewings Sarcoma (EW8) (AID 1259255). Also: nearly all actives have a fitted effect of over 35% in size. The method in brief:
as §1

Test [6] in a line: qHTS Screen of the MIPE 4.0 Collection Against Ewings Sarcoma (TC32) (AID 1259256). Also: nearly all actives have a fitted effect of over 45% in size. The method in brief: as §1
Potency is read from the fitted curve at half-maximal effect.

For the molecule `COC(=O)Nc1ccc(-c2nc(N3CCOCC3)c3cnn(C4CCN(Cc5cccnc5)CC4)c3n2)cc1`, the Potency entry in test [1] and in test [2] was “inactive” each time. Moreover, the Potency in test [3] is 0.166 µM (active); in test [4], 0.059 µM (active); in test [5], 0.0833 µM (active); in test [6], 0.0469 µM (active).
Regarding `C=C1C(=CC=C2CCC[C@]3(C)[C@@H]([C@H](C)C=C[C@H](C)C(C)C)CC[C@@H]23)C[C@@H](O)C[C@@H]1O`, the Potency result in test [1] and in test [2] was “inactive” each time. Also, the Potency in test [3] is 0.332 µM (active); in test [4], 0.743 µM (active); in test [5] it was 2.35 µM (active); in test [6] it was 0.833 µM (active).
For the molecule `CCCNC(=O)Nc1ccc(Oc2ncnc3cc(OC)c(OC)cc23)cc1Cl`, the Potency result in test [1], in test [2], in test [3], in test [4], in test [5] and in test [6] was “inactive” in each case.
Take `CN[C@H]1CCc2cc(OC)c(OC)c(OC)c2-c2ccc(OC)c(=O)cc21`: the Potency result in test [1], in test [2] and in test [6] was “inactive” throughout. In addition, the results for the Potency in test [3], in test [4] and in test [5] were 0.0021 µM (active), 0.0033 µM (active) and 0.0019 µM (active), respectively.
With `COc1cccc(-c2ccc(NC(=O)C3=C(C(=O)O)CCC3)c(F)c2)c1`, the Potency in test [1] is 2.64 µM (active); in test [2], 2.35 µM (active); in test [3], 14.8 µM (active); in test [4], 11.8 µM (active); in test [5], 9.35 µM (active); in test [6] it was 16.6 µM (active).
As for `Cn1c2ccccc2c2c3c(c4c5ccccc5n(CCC#N)c4c21)CNC3=O`, the Potency entry in test [1] and in test [2] was “inactive” throughout. For the same molecule, the Potency in test [3] was 0.935 µM (active); in test [4], 1.18 µM (active); in test [5] it was 8.33 µM (active); in test [6] it was 4.69 µM (active).
In the case of `CCS(=O)(=O)c1cccc(-c2cc(C(=O)NC3CCN(C)CC3)c(C)c3[nH]c4ncc(C)cc4c23)c1`, the Potency entry in test [1] and in test [2] was “inactive” each time. Besides, the Potency in test [3] was 0.743 µM (active); in test [4], 3.32 µM (active); in test [5], 0.118 µM (active); in test [6], 0.235 µM (active).
For `CC(C)c1cc(-c2n[nH]c(=O)n2-c2ccc3c(ccn3C)c2)c(O)cc1O`, the Potency entry in test [1] and in test [2] was “inactive” throughout. The Potency is 0.105 µM (active) in test [3], 0.0662 µM (active) in test [4], 0.0662 µM (active) in test [5] and 0.0526 µM (active) in test [6].
Take `CCC[C@H](NC(=O)C(C#N)=Cc1cccc(Br)n1)c1ccccc1`: the Potency result in test [1] and in test [2] was “inactive” in each case. Moreover, the Potency in test [3] was 7.43 µM (active); in test [4], 7.43 µM (active); in test [5] it was 6.62 µM (active); in test [6], 7.43 µM (active).
In the case of `CCc1cc2c(cc1N1CCC(N3CCOCC3)CC1)C(C)(C)c1[nH]c3cc(C#N)ccc3c1C2=O`, the Potency result in test [1], in test [2], in test [3], in test [4], in test [5] and in test [6] was “inactive” in each case.
In the case of `COc1ccc(F)c(F)c1C(=O)c1cnc(NC2CCN(S(C)(=O)=O)CC2)nc1N`, the Potency entry in test [1] and in test [2] was “inactive” in each case. The Potency is 2.64 µM (active) in test [3], 1.18 µM (active) in test [4], 3.72 µM (active) in test [5] and 2.35 µM (active) in test [6].
As for `O=C(Cc1ccc(-c2ccc(OCCN3CCOCC3)cc2)cn1)NCc1ccccc1`, the Potency entry in test [1] and in test [2] was “inactive” each time. In addition, the Potency in test [3] is 0.0235 µM (active); in test [4] it was 0.0372 µM (active); in test [5], 0.0235 µM (active); in test [6], 0.0235 µM (active).
As for `Cc1c(Cn2c(C)nc3c(C(=O)O)cc(N4CCOCC4)cc32)cccc1C(F)(F)F`, the Potency result in test [1] and in test [2] was “inactive” in each case. The Potency was 14.8 µM (active) in test [3], 10.5 µM (active) in test [4], 11.8 µM (active) in test [5] and 14.8 µM (active) in test [6].
As to `Cc1ccc(NC(=O)C2(c3ccc4c(c3)OC(F)(F)O4)CC2)nc1-c1cccc(C(=O)O)c1`, the Potency result in test [1] and in test [2] was “inactive” throughout. Further, the Potency in test [3] is 0.0526 µM (active); in test [4], 0.0372 µM (active); in test [5], 0.0469 µM (active); in test [6], 0.0526 µM (active).
For the molecule `O=C1CCC[C@@H]2[C@H]3CCC[N+]4([O-])CCC[C@@H](CN12)[C@@H]34` (stereo partly specified), the Potency result in test [1], in test [2], in test [3], in test [4], in test [5] and in test [6] was “inactive” in each case.
In the case of `COC(=O)Nc1nc2ccc(C(=O)c3ccc(F)cc3)cc2[nH]1`, the Potency entry in test [1] and in test [2] was “inactive” in each case. In addition, the Potency is 0.743 µM (active) in test [3], 1.05 µM (active) in test [4], 0.662 µM (active) in test [5] and 0.372 µM (active) in test [6].
Take `CC(C)(O)c1cc2nc(-c3cnc(N)nc3)nc(N3CCOCC3)c2s1`: the Potency result in test [1] and in test [2] was “inactive” in each case. Further, the Potency in test [3] was 0.059 µM (active); in test [4], 0.132 µM (active); in test [5], 0.148 µM (active); in test [6] it was 0.0662 µM (active).
Consider `COc1cc(C)c(Sc2cnc(NC(=O)c3ccc(CNC(C)C(C)C)cc3)s2)cc1C(=O)N1CCN(C(C)=O)CC1` (stereo unspecified), for which the Potency entry in test [1] and in test [2] was “inactive” each time. Further, the Potency in test [3] was 14.8 µM (active); in test [4] it was 18.7 µM (active); in test [5] it was 3.72 µM (active); in test [6], 5.9 µM (active).
Consider `C[C@@H]1COC(Nc2ccc3ncnc(Nc4ccc(OCc5nccs5)c(Cl)c4)c3c2)=N1`, for which the Potency entry in test [1] and in test [2] was “inactive” throughout. Also, the Potency is 2.64 µM (active) in test [3], 3.72 µM (active) in test [4], 20.9 µM (active) in test [5] and 10.5 µM (active) in test [6].
With `CNc1nccc(-c2cccnc2Oc2cc(C(=O)Nc3cccc(C(F)(F)F)c3)ccc2C)n1`, the Potency entry in test [1] and in test [2] was “inactive” each time. Moreover, the Potency in test [3] is 4.18 µM (active); in test [4], 16.6 µM (active); in test [5], 18.7 µM (active); in test [6], 16.6 µM (active).
For the molecule `COc1cc2c(cc1-c1c(C)noc1C)ncc1[nH]c(=O)n([C@H](C)c3ccccn3)c12`, the Potency entry in test [1] and in test [2] was “inactive” in each case. In addition, the Potency in test [3] is 6.62 µM (active); in test [4], 4.69 µM (active); in test [5] it was 18.7 µM (active); in test [6] it was 4.69 µM (active).

For the origin of these results see PubChem BioAssay (NCATS).
